Experimental data taken from PubChem BioAssay (NCI).
About 83,000 compounds went through this panel and 20% of them were active in at least one assay; those are over-represented in the sample as a whole.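 Growth was measured after 48 h exposure to one concentration of compound in 96-well plates. Values under 10 count as active.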 Values without a mark were called inactive. Activity calls are given as the source filed them.

Experiments:
Assay in all cases: NCI-60 one-dose screen, 48 h (100 = growth as untreated, 0 = no growth, -100 = all killed)
Settings in all cases: 10 µM unless noted
T-47D breast = tested on: T-47D breast
BT-549 breast = tested on: BT-549 breast
MDA-MB-435 melanoma = tested on: MDA-MB-435 melanoma
SW-620 colon = tested on: SW-620 colon
HCT-116 colon = tested on: HCT-116 colon
HCC-2998 colon = tested on: HCC-2998 colon
KM12 colon = tested on: KM12 colon
MCF7 breast = tested on: MCF7 breast

Row | SMILES | growth (T-47D breast) | growth (BT-549 breast) | growth (MDA-MB-435 melanoma) | growth (SW-620 colon) | growth (HCT-116 colon) | growth (HCC-2998 colon) | growth (KM12 colon) | growth (MCF7 breast)
1 | CCOP(=O)(OCC)OC[C@]12CCC(C)(C)C[C@H]1C1=CC[C@@H]3[C@@]4(C)C/C(=C\c5cccnc5)[C@H](OP(=O)(OCC)OCC)C(C)(C)[C@@H]4CC[C@@]3(C)[C@]1(C)CC2 | 16.1% | 33.4% | 31.2% | 25.9% | 11.1% | 33.1% | 23.6% | –
2 | CC1OC(O[C@@H]2C(O)C(CO)OC(O[C@H]3COC(O[C@H]4CC[C@]5(C)[C@H]6CC[C@]78OC[C@@]9(CC[C@](C)(C=O)C[C@H]97)[C@H](O)C[C@@]8(C)[C@]6(C)CC[C@H]5C4(C)C)[C@@H](OC4OC(CO)[C@@H](O)[C@@H](O)[C@@H]4O)[C@@H]3O)[C@H]2OC2OC[C@@H](O)[C@@H](O)[C@@H]2O)[C@@H](O)[C@@H](O)[C@H]1O (stereo partly drawn) | 53.1% | -56.9% (active) | -55.1% (active) | 10% | -65.9% (active) | – | 23.7% | 11%
3 | CC(C)(C)CC(C)(C)n1nnnc1C(Nc1ccccc1)c1cc2cccc3ccc4cccc1c4c32 (stereo not drawn) | 55.7% | 130% | 83.6% | 82.3% | 45.1% | 90.8% | 86.7% | –
4 | Cn1c(SC(C(=O)Nc2ccc(F)cc2)c2ccccc2)nc2ccccc2c1=O (stereo not drawn) | 96% | 102% | 101% | 105% | 95.3% | 98.3% | 112% | –
5 | CC1OC(O[C@@H]2[C@H](O)C(CO)OC(O[C@H]3COC(O[C@H]4CC[C@]5(C)[C@H]6CC[C@]78OC[C@@]9(CCC(C)(C)C[C@H]97)[C@H](O)C[C@@]8(C)[C@]6(C)CC[C@H]5C4(C)C)[C@@H](OC4OC(CO)[C@@H](O)[C@@H](O)[C@@H]4O)[C@@H]3O)[C@H]2OC2OC[C@@H](O)[C@@H](O)[C@@H]2O)[C@@H](O)[C@@H](O)[C@H]1O (stereo partly drawn) | -54.6% (active) | -69.2% (active) | -82.8% (active) | -75.9% (active) | -80.1% (active) | – | -51.9% (active) | -55.9% (active)
6 | CCN1C(=O)N(CC)C2C1NN=C1SC(c3ccccc3)=CC(=O)N12 (stereo not drawn) | 42.1% | -4.35% (active) | -33.3% (active) | 18.3% | 14.9% | 21.1% | 27.2% | –
7 | C=C1C(=O)O[C@@H]2/C=C(/C)C3=CC(=O)[C@@](C)(C[C@H](OC(=O)/C(C)=C\C)[C@@H]12)O3 | -17.4% (active) | 27.9% | -59% (active) | -28.7% (active) | -53.3% (active) | – | 28.2% | 13.2%
8 | COc1cc(CNC(=O)/C=C/c2ccccc2)ccc1OCC(=O)NO | 99.6% | 107% | 102% | 107% | 98.7% | 104% | 99.3% | –
9 | O=C1NC(=O)/C(=C/c2ccc(OCc3cc4ccccc4nc3Cl)cc2)S1 | 87.8% | 123% | 98.3% | 104% | 98.1% | 105% | 100% | –
10 | C=C(C)[C@@H]1CC[C@]2(C)[C@H](CC=C3[C@@H]4CC(C)(C)CC[C@]4(C(=O)NCC#CCN4CCN(C)CC4)CC[C@]32C)[C@@]1(C)CCC#N | 61.7% | 69.3% | 24.2% | 43.8% | 17.5% | 55.2% | 43.6% | –
11 | COc1ccc(Cn2cc3c(c2-c2ccccc2)CCCc2cnoc2-3)cc1 | 56.4% | 77.3% | -11.2% (active) | 28.2% | 28.8% | 87.9% | 32% | –
12 | COc1ccc2c(c1)c(-c1nn3c(=O)cc(-c4ccccc4)nc3s1)cn2C | 16% | 49.8% | -23.8% (active) | 28.1% | 22.7% | 75.2% | 44.7% | 18.9%
13 | Cc1cc(Cl)cc(NS(=O)(=O)c2ccc(-c3cnc(C4CC4)o3)cc2)c1 | 36.1% | 48% | -23.8% (active) | 28% | 18.4% | 19.8% | 15.4% | 24.9%
14 | IP(CCCCCCCCCCSc1n(Cc2ccc3ccccc3c2)c(-c2ccccc2)c(-c2ccccc2)[n+]1Cc1ccc2ccccc2c1)(c1ccccc1)(c1ccccc1)c1ccccc1 | -57.4% (active) | -71.4% (active) | -81.7% (active) | -77.8% (active) | -60.9% (active) | -86.8% (active) | -83.3% (active) | –
15 | NC(N)=NS(=O)(=O)c1ccc(N=NC2C(=O)NN(c3ccccc3)C2=O)cc1 (stereo not drawn) | 95.8% | 107% | 101% | 100% | 97.3% | 103% | 103% | –
16 | C[C@H]1[C@H](C)CC[C@]2(COC(=O)c3cccnc3)CC[C@]3(C)C(=CC[C@@H]4[C@@]5(C)CCCNC(C)(C)[C@@H]5CC[C@]43C)[C@H]12 | 61% | 76.5% | 68.5% | 39.1% | 33.5% | 49.6% | 68.9% | –
17 | C(=C(\C1=NCCN1)n1cnc2ccccc21)/c1cccc2ccccc12 | 82.4% | 107% | 74% | 102% | 88% | 92.9% | 42.5% | –
18 | Cn1cc(-c2nn3c(=O)cc(-c4ccccc4)nc3s2)c2cc(F)ccc21 | 64.2% | 67% | -5.19% (active) | 41.9% | 32.6% | 79.5% | 55.2% | –
19 | COc1cc2cc(Oc3ccc(NC(=O)c4cccc(C(F)(F)F)c4)cc3)c(C)nc2cc1OCCN(C)C | 91.2% | 101% | 6.7% (active) | 79.5% | 61.2% | 80.3% | 76.9% | 22.7%
20 | C=C1C(=O)O[C@@H]2C[C@@H](C)[C@H](OC)CC(=O)[C@](C)(OC(C)=O)C[C@H](OC(=O)/C(C)=C\C)[C@@H]12 | 46.9% | 83.7% | 82.8% | 15.6% | 5.78% (active) | – | 93.7% | 56.5%
21 | O=C(Nc1ccc(Cl)cc1)Nc1nc2ccc([N+](=O)[O-])cc2s1 | -25.9% (active) | -38% (active) | -27.7% (active) | 0.202% (active) | -35.1% (active) | -27.6% (active) | -13.2% (active) | –
22 | Oc1ccc(CSc2nnc(-c3ccccc3)o2)c2cccnc12 | 4.16% (active) | 29.4% | 21.8% | 14.5% | 16.6% | 37.6% | 17.3% | –
23 | CC(C)=CCc1c2c(c(O)c3c1O[C@]14C(=C[C@@H]5C[C@H]1C(C)(C)O[C@@]4(C/C=C(/C)C(=O)O)C5=O)C3=O)CC(O)C(C)(C)O2 (stereo partly drawn) | -10.2% (active) | -14.3% (active) | -16% (active) | -44.8% (active) | -69.8% (active) | -84.7% (active) | -68.9% (active) | –
24 | c1cncc(-c2cn3nc(-c4c[nH]c5ccccc45)sc3n2)c1 | 69.7% | 33.3% | -38% (active) | 28.6% | 28.8% | 59.1% | 26.6% | –
25 | Cc1ccc(-c2cc(-c3ccc(N(C)C)cc3)n3c(n2)nc2ccccc23)cc1 | 6.32% (active) | 82.2% | 65.3% | 80.1% | 39.4% | 80.3% | 78.4% | –
26 | C=C(C)C(=O)O[C@H]1C[C@@]2(C)OC(=CC2=O)/C(C)=C\[C@H]2OC(=O)C(=C)[C@H]12 | -0.517% (active) | -9.12% (active) | -57.4% (active) | -41.7% (active) | -68.5% (active) | – | -8.25% (active) | 11.7%
27 | CC(C)c1nn(-c2ccccc2)c(N2CCCCC2)c1/C=N/NC(N)=S | 66.8% | 85.2% | 97.5% | 101% | 79.1% | 105% | 103% | –
28 | C#C[C@]1(O)CC[C@H]2[C@@H]3CC=C4c5sc(Nc6cccc(Cl)n6)nc5CC[C@]4(C)[C@H]3CC[C@@]21C | 25.8% | 24.1% | -65.8% (active) | -61% (active) | 10.1% | 24.2% | -10.8% (active) | –
29 | CN(c1ccc(Br)cc1)S(=O)(=O)c1ccc(-c2cnc(C3CC3)o2)cc1 | 55.1% | 19.3% | -12.1% (active) | 27.9% | 14.5% | 16.4% | 23.2% | –
30 | C=C1C(=O)O[C@@H]2C[C@@H](C)/C=C\C(=O)[C@](C)(OC(C)=O)C[C@H](OC(=O)/C(C)=C\C)[C@@H]12 | -72.8% (active) | -9.56% (active) | -53.4% (active) | -29.5% (active) | -70.3% (active) | – | 11.9% | 11.2%
